Data on eight compounds can be found in PubChem BioAssay (NCATS).

Values without a mark were called inactive. Records with an inconclusive call do not appear. Calls of active or inactive are those of the source. Unless noted, calls follow the shape of the dose curve; as a rule, active = well fitted curve in either direction with a large enough effect (not every such curve was filed as active); inconclusive = small, poorly fitted or top-dose-only effect, or another doubt; inactive = flat fitted curve, though single readings scatter.

For assay [1], the target named is Lysosomal acid glucosylceramidase (Homo sapiens) (UniProt P04062). As to the kind of experiment: Glucocerebrosidase-p2 (AID 348; in the data active = potency below about 10 µM; also: potency is read from the fitted curve at half-maximal effect). Conditions: purified GBA, blue fluorogenic substrate, 40 min. Summed up:
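Normal human glucocerebrosidase (0.2 nM) with blue fluorogenic substrate (80 uM final) in citrate/phosphate pH 5.9 with 10mM sodium taurocholate, 0.01% tween-20; 40 min RT, NaOH/glycine stop; fluorescence Ex 365/Em 440; AC50 from a titration from 0.6 nM upwards.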

Assay [2] in a line: AP1 Signaling Pathway (AID 357).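 Also: ME-180 reporter cells stimulated with EGF at its EC50 level; % is scaled to controls: 0 for no effect and ±100 for the full control effect.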 To be noted: ME-180 AP-1-bla reporter, EGF-induced, beta-lactamase ratio, 5 h; at 7.69 µM (top of the series) unless noted. In short, it runs like this:
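Read-out was the 460nm/530nm emission ratio (excitation 405nm) after CCF4 loading for 2.5 hours at room temperature. Cells carried an AP-1-driven beta-lactamase reporter, were stimulated with EC50 EGF plus compound for 5 hours, and AC50 values came from titrations.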

The target in assay [3] is Cytochrome P450 1A2 (Homo sapiens) (UniProt P05177). As to the kind of experiment: p450-cyp1a2 (AID 410; calls by dose curve; also: potency is read from the fitted curve at half-maximal effect). To be noted: recombinant CYP1A2, luciferin-ME demethylation, luminescence; series mostly up to 11.4 µM. In short, it runs like this: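 O-Demethylation of luciferin 6' methyl ether by human CYP1A2 is monitored as luciferase luminescence. Substrate sits at Km (100uM); enzyme is 20nM. Values are scaled to 57 uM furafylline as maximal inhibition.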
Cytochrome P450 1A2 (Homo sapiens), sequence (P05177 whole entry, looked up): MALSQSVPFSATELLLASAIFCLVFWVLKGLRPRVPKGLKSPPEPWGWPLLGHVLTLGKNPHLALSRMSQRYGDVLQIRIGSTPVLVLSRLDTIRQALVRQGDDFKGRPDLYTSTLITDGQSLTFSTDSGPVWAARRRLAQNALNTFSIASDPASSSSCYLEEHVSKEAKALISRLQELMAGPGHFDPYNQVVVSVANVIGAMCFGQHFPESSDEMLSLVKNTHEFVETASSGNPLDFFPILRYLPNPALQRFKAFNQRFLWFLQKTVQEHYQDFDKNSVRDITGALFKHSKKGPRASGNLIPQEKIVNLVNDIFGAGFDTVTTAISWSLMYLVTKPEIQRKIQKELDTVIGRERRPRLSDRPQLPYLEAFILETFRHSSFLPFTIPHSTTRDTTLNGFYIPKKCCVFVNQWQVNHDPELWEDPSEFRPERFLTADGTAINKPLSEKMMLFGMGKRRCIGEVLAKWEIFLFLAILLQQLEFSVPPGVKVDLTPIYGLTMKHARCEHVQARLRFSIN

A short description of assay [4]: NFAT Signaling Pathway (AID 444).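 Also: carbachol stimulus at about its EC50 of 1 µM final; % is scaled to controls: 0 for no effect and ±100 for the full control effect.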 Conditions: Jurkat NFAT-bla M1, carbachol, beta-lactamase ratio, 5 h; at 7.69 µM (top of the series) unless noted. Summed up:
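Jurkat cells carrying an NFAT-driven β-lactamase reporter and co-transfected muscarinic M1 receptor were treated with compound plus carbachol (1 uM final, an EC50 level) for 5 h at 37 °C. CCF4 loading followed for 1 h at RT; 460/530 nm ratio gave %activity.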

A short description of assay [5]: Stat Signaling Pathway (AID 446).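 Also: ME-180 cervical cancer cells given 40 pM IL-6 alongside compound; SIE-controlled beta-lactamase reporter measured as 460/530 nm FRET emission ratio; % is scaled to controls: 0 for no effect and ±100 for the full control effect.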 Conditions: ME-180 SIE beta-lactamase reporter, IL-6 stimulated, 5 h; at 7.69 µM (top of the series) unless noted. Summed up:
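FRET read-out (405 nm excitation, 460/530 nm emission) of a beta-lactamase reporter under a STAT-inducible element in ME-180 cervical carcinoma cells. Cells with compound receive 40 pM IL-6 for 5 h. Values are normalised to AC90 stimulation and AC90 JAK-inhibitor controls.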

Assay [6] deals with Glucocorticoid receptor (Homo sapiens) (UniProt P04150). As to the kind of experiment: GR-GFP Redistribution (AID 450;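 active = compounds whose dose series gives a full or clear partial fitted curve of increased nuclear translocation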; also: potency is read from the fitted curve at half-maximal effect). To be noted: U2OS GR-GFP nuclear translocation, laser cytometry, 2 h.
Glucocorticoid receptor (Homo sapiens), sequence (P04150 whole entry, looked up, the tested form may be a part): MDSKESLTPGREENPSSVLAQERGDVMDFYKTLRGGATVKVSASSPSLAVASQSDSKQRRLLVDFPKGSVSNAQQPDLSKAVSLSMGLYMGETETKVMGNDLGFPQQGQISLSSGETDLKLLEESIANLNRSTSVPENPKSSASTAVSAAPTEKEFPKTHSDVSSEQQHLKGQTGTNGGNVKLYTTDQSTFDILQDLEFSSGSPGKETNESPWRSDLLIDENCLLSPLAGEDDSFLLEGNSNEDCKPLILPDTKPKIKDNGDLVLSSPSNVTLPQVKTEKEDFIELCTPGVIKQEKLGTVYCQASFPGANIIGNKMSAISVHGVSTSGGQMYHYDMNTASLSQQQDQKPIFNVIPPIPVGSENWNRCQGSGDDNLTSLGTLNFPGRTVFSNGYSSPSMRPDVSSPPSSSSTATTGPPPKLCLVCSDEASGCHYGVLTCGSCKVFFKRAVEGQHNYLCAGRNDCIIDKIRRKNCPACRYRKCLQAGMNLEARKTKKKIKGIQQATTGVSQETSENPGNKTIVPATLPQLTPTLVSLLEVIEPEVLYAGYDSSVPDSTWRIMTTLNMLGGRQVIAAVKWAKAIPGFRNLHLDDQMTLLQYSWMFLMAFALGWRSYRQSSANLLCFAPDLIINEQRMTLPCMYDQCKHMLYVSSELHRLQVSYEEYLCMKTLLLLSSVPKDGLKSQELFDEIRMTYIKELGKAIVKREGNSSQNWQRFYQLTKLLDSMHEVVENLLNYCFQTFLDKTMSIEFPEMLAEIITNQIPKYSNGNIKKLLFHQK
For assay [7], the target named is Mitogen-activated protein kinase 10 (Mus musculus) (UniProt Q61831). As to the kind of experiment: JNK3 AlphaScreen Assay (AID 530).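 Also: kinase came from lysate of stimulated human HepG2 cells; signal reports phosphorylation of biotinylated GST-cJun 1-79 at Ser73 with 10 µM ATP; % is scaled to controls: 0 for no effect and ±100 for the full control effect.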 To be noted: JNK3 lysate, c-Jun phosphorylation; series mostly up to 11.4 µM. Summed up:
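Phosphorylation of biotinylated GST-cJun(1-79) at Ser73 is measured by AlphaScreen proximity luminescence. Enzyme is JNK3 in HepG2 lysates activated with interleukin-1beta and tumor necrosis factor alpha; ATP is 10 uM final.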

In assay [8] the target is 3',5'-cyclic-AMP phosphodiesterase 4B (Homo sapiens) (UniProt Q07343). As to the kind of experiment: qHTS Assay for Inhibitors of PDE-IV (AID 607; active = well fitted activation curve with a large enough effect in the main read-out, with a control signal flat, not every such curve was filed as active; also: % of control where 0% means no effect). To be noted: HEK293 ACTOne CNG channel cells, membrane potential fluorescence; series mostly up to 22.9 µM. In short, it runs like this:
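Cell-based read-out of cAMP via a modified cyclic nucleotide-gated channel and membrane potential dye (535/590 nm) in HEK293 cells expressing PDE4 endogenously. Compounds tested up to 22.9 uM final; 100 uM RO 20-1724 reference.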
On the technique in general: In qHTS, concentration-response curves come from the screen itself.

Assay [9] concerns the target Cytochrome P450 2D6 (Homo sapiens) (UniProt P10635). The assay can be described thus: qHTS Assay for Inhibitors and Substrates of Cytochrome P450 2D6 (AID 891; active = well fitted curve in the direction sought with a large enough effect; an effect the other way counts as inactive or inconclusive; also: potency is read from the fitted curve at half-maximal effect; nearly all actives have a fitted effect of over 60% in size). Conditions: recombinant CYP2D6, luciferin-ME EGE luminescence; series mostly up to 11.4 µM. In short, it runs like this:
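Luminescent read-out of luciferin formed by 5 nM human CYP2D6 demethylating 30 uM Luciferin-ME EGE (Km level) over 60 min at room temperature after NADPH regeneration addition. Data normalized to full inhibition by 1.43 uM quinidine.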

Assay [10] deals with Glucocorticoid receptor (Homo sapiens) (UniProt P04150). As to the kind of experiment: GR-EFC Redistribution (AID 451; calls by dose curve; also: potency is read from the fitted curve at half-maximal effect). Conditions: CHO-K1 GR-EFC translocation, beta-gal luminescence, 2 h. In short, it runs like this: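 CHO-K1 cells stably expressing nuclear-localized β-gal enzyme acceptor and GR fused C-terminally to the enzyme donor fragment; ligand-driven nuclear translocation restores β-gal by complementation. Compounds titrated up to 46 uM final, 2 h at 37 °C; luminescence read.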

Assay [11] has as its target Cytochrome P450 2C9 (Homo sapiens) (UniProt P11712). The assay can be described thus: qHTS Assay for Inhibitors and Substrates of Cytochrome P450 2C9 (AID 883; active = well fitted curve in the direction sought with a large enough effect; an effect the other way counts as inactive or inconclusive; also: potency is read from the fitted curve at half-maximal effect; nearly all actives have a fitted effect of over 60% in size). To be noted: recombinant CYP2C9, luciferin-H luminescence, 60 min; series mostly up to 11.4 µM. In short, it runs like this: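 CYP2C9 deoxyluciferin hydroxylation, 37C, 60 min with NADPH regeneration; 10nM enzyme, 100uM Luciferin-H (KM). Glo detection reagent stopped reaction; luminescence normalized to sulphaphenazole (57uM) full inhibition.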

The target of assay [12] is Cytochrome P450 3A4 (Homo sapiens) (UniProt P08684). As to the kind of experiment: qHTS Assay for Activators of Cytochrome P450 3A4 (AID 885; active = well fitted curve in the direction sought with a large enough effect; an effect the other way counts as inactive or inconclusive; also: nearly all actives have a fitted effect of over 65% in size). To be noted: recombinant CYP3A4, Luciferin-PPXE luminescence, 60 min; series mostly up to 11.4 µM. Summed up: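 Luminescent readout of luciferin formed from 25 uM Luciferin-PPXE (KM level) by 20 nM CYP3A4 in 200 mM KPO4, with 60 min NADPH-driven reaction at room temperature after 10 min compound exposure. Ketoconazole (57 uM) defined 100% inhibition.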
Cytochrome P450 3A4 (Homo sapiens), sequence (P08684 whole entry, looked up): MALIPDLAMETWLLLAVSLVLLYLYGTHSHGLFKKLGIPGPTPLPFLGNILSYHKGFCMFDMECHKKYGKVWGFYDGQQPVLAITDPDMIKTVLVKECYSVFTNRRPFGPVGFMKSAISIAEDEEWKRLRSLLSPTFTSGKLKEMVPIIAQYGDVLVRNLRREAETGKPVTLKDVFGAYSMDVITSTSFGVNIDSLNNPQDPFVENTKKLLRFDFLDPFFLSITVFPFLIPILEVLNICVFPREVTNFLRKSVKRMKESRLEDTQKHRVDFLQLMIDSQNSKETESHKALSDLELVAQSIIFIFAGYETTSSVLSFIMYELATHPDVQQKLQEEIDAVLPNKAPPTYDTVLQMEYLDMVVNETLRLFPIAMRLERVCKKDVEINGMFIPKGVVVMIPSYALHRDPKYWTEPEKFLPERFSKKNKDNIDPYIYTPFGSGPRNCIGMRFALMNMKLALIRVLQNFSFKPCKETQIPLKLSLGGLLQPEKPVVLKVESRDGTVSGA

Assay [13] has as its target Cytochrome P450 2C19 (Homo sapiens) (UniProt P33261). As to the kind of experiment: qHTS Assay for Inhibitors and Substrates of Cytochrome P450 2C19 (AID 899; active = well fitted curve in the direction sought with a large enough effect; an effect the other way counts as inactive or inconclusive; also: potency is read from the fitted curve at half-maximal effect; nearly all actives have a fitted effect of over 60% in size). To be noted: recombinant CYP2C19, luciferin-H EGE luminescence; series mostly up to 11.4 µM. Summed up: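 In 50mM KPO4, the reaction held 5nM enzyme and KM-level (10uM) Luciferin-H EGE; it ran 60 min at 37C after NADPH regeneration and a 10 min compound preincubation. Luminescence values were scaled to 57uM ketoconazole as complete inhibition.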

A short description of assay [14]: qHTS Assay for Identification of Small Molecule Agonists for Hypoxia Response Element Signaling Pathway (AID 914; active = well fitted activation curve with a large enough effect in the signal ratio, with a control signal flat, not every such curve was filed as active; the % refers to the signal ratio; also: % of control where 0% means no effect). To be noted: ME-180 (cervical carcinoma) HRE-bla reporter, beta-lactamase ratio, CoCl2, 17 h; activation: active compounds read high. Summed up:
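Read-out: CCF4 FRET ratio of 460nm to 530nm emission (excitation 405nm) after 2.5 hours at room temperature, taken from HRE-bla ME-180 cells that had been exposed to compound and EC50 CoCl2 for 17 hours.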

3',5'-cyclic-AMP phosphodiesterase 4B (Homo sapiens), sequence (Q07343 whole entry, looked up): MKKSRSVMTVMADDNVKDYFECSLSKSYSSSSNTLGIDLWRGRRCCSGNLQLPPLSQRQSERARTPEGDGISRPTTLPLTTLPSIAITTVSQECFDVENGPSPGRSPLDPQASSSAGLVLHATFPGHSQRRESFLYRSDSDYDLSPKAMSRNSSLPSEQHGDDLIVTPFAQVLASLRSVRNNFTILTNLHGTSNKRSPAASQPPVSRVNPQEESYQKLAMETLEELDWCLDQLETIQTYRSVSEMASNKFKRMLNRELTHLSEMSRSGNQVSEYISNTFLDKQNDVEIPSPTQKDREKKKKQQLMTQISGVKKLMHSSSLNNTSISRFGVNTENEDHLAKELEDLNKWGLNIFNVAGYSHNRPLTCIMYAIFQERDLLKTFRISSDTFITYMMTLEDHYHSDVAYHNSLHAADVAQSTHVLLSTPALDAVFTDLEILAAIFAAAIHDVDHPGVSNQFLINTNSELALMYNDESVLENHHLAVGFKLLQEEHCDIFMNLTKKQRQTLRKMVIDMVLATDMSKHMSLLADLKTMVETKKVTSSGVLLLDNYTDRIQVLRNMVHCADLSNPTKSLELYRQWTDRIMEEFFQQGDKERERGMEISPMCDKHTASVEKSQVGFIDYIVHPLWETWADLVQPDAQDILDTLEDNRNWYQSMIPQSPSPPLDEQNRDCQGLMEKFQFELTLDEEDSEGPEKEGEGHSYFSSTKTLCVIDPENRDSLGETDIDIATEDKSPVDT
Lysosomal acid glucosylceramidase (Homo sapiens), sequence (P04062 whole entry, looked up): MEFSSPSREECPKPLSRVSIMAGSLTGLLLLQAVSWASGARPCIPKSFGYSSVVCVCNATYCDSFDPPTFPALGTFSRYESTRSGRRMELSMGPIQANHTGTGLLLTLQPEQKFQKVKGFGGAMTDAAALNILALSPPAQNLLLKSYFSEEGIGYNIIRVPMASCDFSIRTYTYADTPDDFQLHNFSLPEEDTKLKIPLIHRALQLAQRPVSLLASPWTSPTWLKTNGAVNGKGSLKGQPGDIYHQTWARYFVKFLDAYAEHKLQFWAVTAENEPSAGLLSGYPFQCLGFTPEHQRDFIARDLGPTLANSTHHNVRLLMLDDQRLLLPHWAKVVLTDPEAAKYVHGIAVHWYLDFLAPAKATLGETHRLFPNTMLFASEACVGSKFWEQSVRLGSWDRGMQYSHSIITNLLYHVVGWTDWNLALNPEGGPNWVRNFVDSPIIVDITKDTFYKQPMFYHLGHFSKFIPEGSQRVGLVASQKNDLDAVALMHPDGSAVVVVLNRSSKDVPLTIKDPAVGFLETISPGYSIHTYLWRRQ
Cytochrome P450 2C19 (Homo sapiens), sequence (P33261 whole entry, looked up): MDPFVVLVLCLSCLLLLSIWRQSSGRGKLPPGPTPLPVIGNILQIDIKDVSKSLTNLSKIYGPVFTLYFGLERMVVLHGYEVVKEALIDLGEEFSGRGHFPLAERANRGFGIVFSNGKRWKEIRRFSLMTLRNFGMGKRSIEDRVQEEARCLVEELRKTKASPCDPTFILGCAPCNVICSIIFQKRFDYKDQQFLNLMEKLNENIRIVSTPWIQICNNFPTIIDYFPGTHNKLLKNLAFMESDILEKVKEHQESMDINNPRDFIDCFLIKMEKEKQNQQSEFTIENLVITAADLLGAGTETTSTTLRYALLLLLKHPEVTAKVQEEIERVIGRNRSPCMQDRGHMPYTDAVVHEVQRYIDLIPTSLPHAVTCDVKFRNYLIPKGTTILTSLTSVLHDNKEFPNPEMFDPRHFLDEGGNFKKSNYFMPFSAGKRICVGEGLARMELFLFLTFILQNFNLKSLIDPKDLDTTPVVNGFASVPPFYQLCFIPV
Cytochrome P450 2C9 (Homo sapiens), sequence (P11712 whole entry, looked up): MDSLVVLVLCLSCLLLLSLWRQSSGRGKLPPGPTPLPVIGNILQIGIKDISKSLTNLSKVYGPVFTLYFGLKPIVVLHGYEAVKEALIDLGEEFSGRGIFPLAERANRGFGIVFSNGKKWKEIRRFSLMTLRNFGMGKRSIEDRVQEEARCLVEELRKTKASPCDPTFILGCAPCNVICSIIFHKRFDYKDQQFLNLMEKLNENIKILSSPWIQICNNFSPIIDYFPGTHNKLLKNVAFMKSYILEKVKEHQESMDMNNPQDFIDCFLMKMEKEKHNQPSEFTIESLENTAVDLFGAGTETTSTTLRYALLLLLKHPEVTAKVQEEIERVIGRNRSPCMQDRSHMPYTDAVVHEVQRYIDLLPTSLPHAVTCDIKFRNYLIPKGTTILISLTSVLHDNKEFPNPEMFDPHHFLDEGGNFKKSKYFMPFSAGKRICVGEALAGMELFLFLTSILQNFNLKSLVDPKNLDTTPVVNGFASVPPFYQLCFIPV
Cytochrome P450 2D6 (Homo sapiens), sequence (P10635 whole entry, looked up): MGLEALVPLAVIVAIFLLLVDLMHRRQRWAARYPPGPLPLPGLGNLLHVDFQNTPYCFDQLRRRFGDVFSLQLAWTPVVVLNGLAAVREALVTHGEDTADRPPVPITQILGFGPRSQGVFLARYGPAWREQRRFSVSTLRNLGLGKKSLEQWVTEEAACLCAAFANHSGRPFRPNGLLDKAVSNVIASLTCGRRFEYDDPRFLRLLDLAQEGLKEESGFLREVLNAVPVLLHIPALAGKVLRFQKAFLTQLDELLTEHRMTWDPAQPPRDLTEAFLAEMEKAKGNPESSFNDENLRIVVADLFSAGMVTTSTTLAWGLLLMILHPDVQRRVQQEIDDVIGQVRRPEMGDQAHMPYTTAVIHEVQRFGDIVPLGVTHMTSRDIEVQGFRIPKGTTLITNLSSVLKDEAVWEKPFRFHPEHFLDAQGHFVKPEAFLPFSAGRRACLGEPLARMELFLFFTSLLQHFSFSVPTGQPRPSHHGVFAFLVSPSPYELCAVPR

Turning to `C/C(=N/O)c1ccc2cc(Br)c3ccccc3c2c1`, the Potency in assay [1] is over 11.4 µM; in [6] it was over 46 µM; in assay [9] it was 0.0251 µM (active). In addition, the activity change, negative = inhibition in assay [2] was 15%; in assay [3] it was -13.6% [at 2.29 µM]; in assay [4], 1.9%. Besides, the activity, negative = inhibition in assay [5] was -6.91%. The Potency entry in assay [7] and in assay [8] was “inactive” throughout.
Turning to `O=C(O)c1cc(C(=O)C(=O)c2cc(C(=O)O)c(O)c3ccccc23)c2ccccc2c1O`, the Potency in assay [1] was over 11.4 µM; in [6] it was over 46 µM; in assay [10], over 9.22 µM; in assay [11], 0.316 µM (active). Besides, the values for the activity change, negative = inhibition in assay [2] and in assay [4] were 22.7% and 10.6%, respectively. Also, the Potency entry in assay [3] was “inactive”. In addition, the activity, negative = inhibition in [5] is 0.955%.
Turning to `C(/C=C\c1ccccc1)=Nc1ccc2c(c1)Cc1ccccc1-2`, the Potency was over 11.4 µM in assay [1], 0.398 µM (active) in assay [3], over 46 µM in assay [6] and 3.98 µM (active) in [13]. Besides, the results for the activity change, negative = inhibition in assay [2] and in [4] were -2.87% and -3.9%, respectively. Also, the activity, negative = inhibition in assay [5] was 7.01%. The Potency result in assay [7], in assay [8] and in assay [12] was “inactive” throughout.
`NC(N)=N[C@@H]1C(O)[C@H](N=C(N)N)[C@@H](O)C(O)[C@H]1O` (some centres undefined): the results for the Potency in assay [1] and in [6] were over 11.4 µM and over 46 µM, respectively. Further, the figures for the activity change, negative = inhibition in [2], in [3] and in assay [4] were -5.59%, -4.9% [at 2.29 µM] and 13.4%, respectively. Also, in assay [5], the activity, negative = inhibition is -0.855%. The Potency result in assay [7] and in assay [8] was “inactive” throughout.
`COc1cc(NCCC(=O)O)c2ncccc2c1`: the Potency in assay [1] is over 11.4 µM; in [6], over 46 µM. Besides, the activity change, negative = inhibition in [2] was 2.4%; in [4], 2.69%. The Potency result in assay [3], in assay [7] and in assay [8] was “inactive” in each case. The activity, negative = inhibition in assay [5] was -1.17%.
Regarding `O=C(O)c1nc(-c2ccccc2)[nH]c1C(=O)O`, the Potency in assay [1] is over 11.4 µM; in [3], 1 µM (active); in assay [6], over 46 µM; in [13] it was 3.16 µM (active). The activity change, negative = inhibition is -6.16% in [2] and -19.8% in assay [4]. Besides, in assay [5], the activity, negative = inhibition is -26.6%. In addition, the Potency result in assay [7] and in assay [8] was “inactive” in each case.
For the compound `CC(=O)O[C@]1(C)N=NC2(CCCCC2)O1`, the Potency was over 11.4 µM in assay [1] and over 46 µM in [6]. Moreover, the activity change, negative = inhibition in assay [2] was 0.791%; in [4] it was 3.95%. The Potency result in [3], in assay [7] and in assay [8] was “inactive” each time. For the same compound, in [5], the activity, negative = inhibition was 16.1%. Besides, the activation in assay [14] was 14.3%.
Regarding `C[Si](C)(c1ccc(C(=O)O)cc1)c1ccc(C(=O)O)cc1`, the Potency in assay [1] was over 11.4 µM; in assay [6] it was over 46 µM. Further, the activity change, negative = inhibition in [2] was -1.98%; in assay [4], -2.05%. Besides, the Potency entry in assay [3], in assay [7] and in assay [8] was “inactive” each time. Also, the activity, negative = inhibition in [5] was 14.2%.
